From PubChem BioAssay AID434931 (National Center for Advancing Translational Sciences (NCATS), 2010)
Records with an inconclusive call do not appear. The source made the active and inactive calls. Calls follow the shape of the dose curve; as a rule, active = well fitted inhibition curve with a large enough effect; inconclusive = small, poorly fitted or top-dose-only effect, or another doubt; inactive = no such curve, though single readings can be large or run the other way.

Each compound was assayed against Neuropeptide S receptor (Homo sapiens) (UniProt Q6W5P4) (assay: Confirmation Concentration-Response Assay for Antagonists of the Neuropeptide S Receptor: Robust Characterization of Calcium Signal Transduction). Settings: CHO-NPSR cells, NPS-induced calcium fluorescence (FDSS).
Sequence of Neuropeptide S receptor (Homo sapiens) (Q6W5P4 whole entry, looked up): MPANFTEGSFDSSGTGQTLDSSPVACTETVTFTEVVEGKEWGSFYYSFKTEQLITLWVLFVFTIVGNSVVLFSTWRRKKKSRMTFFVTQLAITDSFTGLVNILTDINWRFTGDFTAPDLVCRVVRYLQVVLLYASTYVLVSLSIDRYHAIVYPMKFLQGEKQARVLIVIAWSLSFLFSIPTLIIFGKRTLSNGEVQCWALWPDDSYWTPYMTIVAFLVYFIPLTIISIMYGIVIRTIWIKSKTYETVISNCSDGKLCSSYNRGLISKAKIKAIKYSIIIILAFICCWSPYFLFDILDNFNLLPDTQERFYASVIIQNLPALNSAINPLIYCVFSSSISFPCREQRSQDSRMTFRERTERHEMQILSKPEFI
Text: NIH Chemical Genomics Center [NCGC] NIH Molecular Libraries Probe Production centers Network [MLPCN] MLPCN Grant: X01-DA026210-01 Assay Submitter (PI): Heilig, Markus Alexander NCGC Assay Overview: Neuropeptide S receptor (NPSR), previously known as GPR154, is a recently de-orphanized G protein coupled receptor. Its endogenous ligand is the 20 amino acids peptide Neuropeptide S (NPS). […] NPS and its receptor are found in various tissues. Specifically they are highly expressed in brain areas that have been implicated in modulation of arousal, stress and anxiety. Central administration of NPS in mice produces an unusual profile of activity by inducing wakefulness and arousal, while at the same time suppressing anxiety. Therefore, NPSR may represent a novel drug target for the treatment of sleep and anxiety disorders. To identify NPSR antagonists, we developed a cell-based assay with transfected NPS receptor. NPS can stimulate the production of cAMP as well as release intracellular calcium in Chinese hamster ovary cells stably expressing NPS receptor. This change in intracellular calcium can be detected using a calcium indicator dye on a calcium imaging plate reader system (FDSS). This particular assay uses a high density of sampling across concentration-response space to establish more confidence estimates of potency.
NCGC Assay Protocol Summary: A Chinese hamster ovary (CHO) cell line stably expressing the NPS receptor (CHO-NPSR) was obtained from Dr. Heilig lab at NIAAA and maintained in F-12 Kaighn's media (Invitrogen, Carlsbad, CA, 21127) supplemented with 10 % FBS, 100 units/ml penicillin, 100 ug/ml streptomycin and 250 ug/ml geneticin at 37C, 5% CO2 in a humidified atmosphere. Before the assay, aliquots of cells were frozen and stored at -135C. The assay was performed on a FDSS-7000 kinetic plate reader in 1536-well format. For both agonist (1-220s) and antagonist (221-400s) phases, the maximums of kinetic fluorescence responses were converted separately into text files using the instrument's software data export utility. Data for agonist response were normalized to the controls for basal activity (DMSO only) and 100% activation (NPS). […] AC50 values were determined from concentration-response data modeled with the standard Hill equation. NPS 1536-well FDSS assay protocol: (1) Frozen CHO-NPSR cells were thaw, washed once with fresh media and resuspended in F-12 Kaighn's media supplemented with 10 % FBS, 100 units/ml penicillin and 100 ug/ml streptomycin. Cells were plated at 3 ul/well (1200 cells) to black, clear-bottom, tissue-culture treated 1536-well plates, and then cultured at 37C, 5 % CO2 for 16 to 30 hours. (2) Add 3 ul of calcium dye (from High Performance PBX Calcium Assay Kit, BD Biosciences). The calcium dye was prepared according to the manufactory's instruction. (3) Incubation at 37C, 5 % CO2 for 60 to 120 min. (4) Load plates to FDSS-7000. The following steps were performed on FDSS-7000. (5) Record fluorescent background (Ex 480 nm, Em 520-560 nm) for 10 s. (6) Add 23 nl/well of compound in DMSO solution. The final titration for each compound was between 0.6 nM and 46 uM. Record agonist response for 210 s. (7) Add 2 ul of stimulation reagent (1X HBSS buffer, 0.1% BSA, 60 nM NPS). Record antagonist response for 140 s. Keywords: MLSMR, MLPCN, NIH Roadmap, qHTS, NCGC, NPS, Neuropeptide S Antagonists
With `Cc1c(P(=S)(c2ccccc2)c2ccccc2)[n+]2ccccc2n1C` the Potency was 50.4 nM (active).
`S=P(c1ccccc1)(c1ccccc1)c1cnc2ccccn12` was tested, and the Potency was 4000 nM (active).
With `Cc1nc2ccccn2c1P(=S)(c1ccccc1)c1ccccc1` the Potency was 1000 nM (active).
With `Cc1c(P(=S)(c2ccccc2)c2ccccc2)c2ccccc2n1C` the Potency was 2830 nM (active).
For `Cc1c(P(=S)(c2ccccc2)c2ccccc2)[n+]2ccccc2n1CCCCc1ccccc1`, the Potency was 1.1 nM (active).
`Cc1c(P(=S)(c2ccccc2)c2ccccc2)[n+]2ccccc2n1Cc1ccccc1` was tested, and the Potency was 31.8 nM (active).
`Cc1c(P(=S)(c2ccccc2)c2ccccc2)[n+]2ccccc2n1C/C=C/c1ccccc1` was tested, and the Potency was 0.938 nM (active).
With `Cc1c(P(=S)(c2ccccc2)c2ccccc2)[n+]2ccccc2n1CCCc1ccccc1` the Potency was 2 nM (active).
For `Cc1c(P(=S)(c2ccccc2)c2ccccc2)[n+]2ccccc2n1CCc1ccccc1`, the Potency was 71.2 nM (active).
`C[n+]1cc(P(=S)(c2ccccc2)c2ccccc2)n2ccccc21` was tested, and the Potency was 2520 nM (active).
`Cc1c(P(=S)(c2ccccc2)c2ccccc2)[n+]2ccccc2n1CCCCCc1ccccc1` was tested, and the Potency was 12.7 nM (active).
